The record followed here is the supplement of paper PMC7866885, “A novel bicyclic 2,4-diaminopyrimidine inhibitor of Streptococcus suis dihydrofolate reductase” (PeerJ, 2021).

± gives the standard deviation.

The first experiment relates to Streptococcus suis HE06. As to the kind of experiment: percent growth relative to DMSO control; higher = less growth inhibition. Particulars: 10 µM; incubation time 18 h. Here is the method:
(§1)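 CLSI broth microdilution: 5x10^4 CFU of Streptococcus suis (strain P1/7 or HE06) incubated with 10 µM Pathogen Box compound in cation-adjusted Mueller Hinton broth, 37 °C, 5% CO2, 18 h. Growth read as OD600 and expressed as percent of the DMSO-treated control (100%); mean ± SD of three independent experiments.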
As to `COC(=O)c1c(NC(=O)c2c(F)c(F)c(F)c(F)c2F)sc2c1CCCCC2`, the percent growth turned out to be 105 ± 7.8%.

`CCOC(=O)c1c(NC(=O)c2c(F)c(F)c(F)c(F)c2F)sc(C(N)=O)c1C`: the percent growth worked out at 91.9 ± 6%.

On to `Cn1ccnc1CNCCS(=O)(=O)c1cccc(Nc2ccc(-c3cccc(F)c3)cn2)c1`, for which the percent growth stood at 91.4 ± 14%.

The compound `CN1CCN(CCCOc2ncc(Nc3ncc(-c4ccc(C(F)(F)F)c(F)c4)nc3C(N)=O)cn2)CC1` gave a percent growth of 114 ± 43%.

With `O=C(C1CCN(c2cc(-n3cccc3)ncn2)CC1)N1CCc2ccccc2C1`, the percent growth was 106 ± 15%.

Compound `COc1ccccc1CNC(=O)c1cc(C2CC2)nc2c1cnn2C(C)C` showed a percent growth of 81.6 ± 10%.

In turn, `N#Cc1ccc(-c2ccc(OCC(N)=O)cc2)cc1` came in with a percent growth of 91.4 ± 11%.

Consider `NCCN(C(=O)c1ccc(Cl)cc1Cl)c1ccc(OCc2ccc(Cl)cc2)cc1`, for which the percent growth was 68.3 ± 61%.

As for `Cn1ncc2c(N3CCOCC3)nc(NCCc3c[nH]c4ccccc34)nc21`, the percent growth worked out at 76.5 ± 10%.

In turn, `CCCCc1ccc(NC(=O)Nc2ccc(O[C@H]3CCCC[C@@H]3N(C)c3ccccc3)c(F)c2)cc1` displayed a percent growth of 77.8 ± 26%.

In the case of `Nc1ccc(C(=O)Nc2ccc(-c3nc4ccccc4o3)cc2)cc1`, the percent growth came to 105 ± 4.4%.

In turn, `CCN(CC)S(=O)(=O)c1ccc(Cl)c(C(=O)Nc2ccc3nc(C)sc3c2)c1` gave a percent growth of 83.9 ± 6.7%.

The compound `O=C(Nc1nnc(-c2ccc(Cl)cc2)o1)c1cccc(C(F)(F)F)c1` yielded a percent growth of 0%.

`CC(C)(C)OC(=O)N1CCC(Cn2nc(-c3cnc4ccccc4c3)c3c(N)ncnc32)CC1` had a percent growth of 88.2 ± 27%.

Compound `O=C(NC1CC1)c1ccc(N2CCC(Cc3ccccc3)CC2)nc1` gave a percent growth of 91.7 ± 9.1%.

Regarding `Clc1cccc(CO[C@H]2CCc3ccccc3[C@@H]2n2ccnn2)c1`, the percent growth stood at 97.4 ± 3.9%.

`CC(=O)NC[C@@H]1CN(c2ccc(N3CCOCC3)c(F)c2)C(=O)O1` showed a percent growth of 3.9 ± 5.2%.

Take `Cc1cc2nc(NC(=O)C(C)(C)C)nc(Cl)c2n1Cc1ccc(Cl)cc1`: the percent growth amounted to 115 ± 19%.

On to `COC(=O)c1cccc2oc(-c3cccc(OC)c3NC(=O)c3cc(-c4ccccc4)on3)nc12`, for which the percent growth came out at 102 ± 25%.

As to `Cc1cc(Cl)ccc1NC(=O)CCc1ccc(S(=O)(=O)NCC(C)C)cc1`, the percent growth amounted to 87.8 ± 9.9%.

Consider `C[C@]1(O)C[C@@H](c2nc(-c3ccc4ccc(-c5ccccc5)nc4c3)c3c(N)nccn32)C1`, for which the percent growth was determined as 81.6 ± 9.1%.

`COc1cc2ncnc(NC3CCN(Cc4ccccc4)CC3)c2cc1OC` came in with a percent growth of 103 ± 27%.

Compound `CC(Oc1cccc(Cl)c1)C(=O)Nc1ccc2oc(-c3ccncc3)nc2c1` (stereo not drawn) returned a percent growth of 75.2 ± 17%.

`CCc1nc2ccccc2n1CC(O)COc1cc(C)ccc1Cl` (stereo not drawn): the percent growth worked out at 65.7 ± 22%.

On to `CS(=O)(=O)N1CCC(Cn2nc(Cc3cccc4ccccc34)c3c(N)ncnc32)CC1`, for which the percent growth was 91.3 ± 29%.

The compound `Nc1nccc2ccc(Oc3ccncc3)cc12` registered a percent growth of 97.4 ± 7%.

For `CCC(=O)Nc1ccccc1C(=O)Nc1ccccn1`, the percent growth worked out at 93.7 ± 5.2%.

In the case of `COc1ccc(-c2cnc3cnc(-c4cccc(OC(C)C)c4)cn23)cc1`, the percent growth is 59 ± 50%.

In the case of `CCOc1ccc2cc(-c3nn(C(C)(C)C)c(N)c3C(N)=O)cnc2c1`, the percent growth is 77.6 ± 17%.

On to `Cc1ccc(S(=O)(=O)n2cc(-c3ccnc(N)c3)c3cc(Br)cnc32)cc1`, for which the percent growth amounted to 95.2 ± 32%.

`CC[C@H](CO)NCCN[C@H](CC)CO` returned a percent growth of 88.7 ± 6.4%.

`Cc1ccc(NC(=O)c2nc[nH]c2C(=O)Nc2nc3ccccc3[nH]2)c(C)c1` had a percent growth of 47.8 ± 38%.

The compound `FC(F)(F)c1cccc(-c2nc3c(NCc4ccncc4)nccc3[nH]2)c1` displayed a percent growth of 90.4 ± 20%.

Take `c1ccc(Oc2ccc(-c3cc(N4CCNCC4)[nH]n3)cc2)cc1`: the percent growth was 106 ± 35%.

`Cc1ccc2oc(-c3cc(NC(=O)Cc4ccccc4)ccc3Cl)nc2c1` yielded a percent growth of 93.1 ± 13%.

Compound `COC(=O)C1=C(C)NC(C)=C(C(=O)OC(C)C)C1c1cccc2nonc12` (stereo not drawn) gave a percent growth of 73.1 ± 15%.

As to `CC(C)(CN)c1nc(-c2ccc(Cl)c(O)c2)c(-c2ccnc(N)n2)[nH]1`, the percent growth amounted to 90.9 ± 6.5%.

For the compound `CN(C)c1cc(NC(=O)Nc2ccccc2)c2ccccc2n1`, the percent growth is 105 ± 8.6%.

`O=C(N[C@H](Cc1ccccc1)C(=O)Nc1ccccc1N1CCOCC1)c1cccs1` displayed a percent growth of 92.7 ± 9.4%.

Another experiment deals with Streptococcus suis P1/7. The description is as above. Particulars: 10 µM; incubation time 18 h. Here is the method:
as §1
Consider `COC(=O)c1c(NC(=O)c2c(F)c(F)c(F)c(F)c2F)sc2c1CCCCC2`, for which the percent growth worked out at 85.2 ± 3%.

On to `CCOC(=O)c1c(NC(=O)c2c(F)c(F)c(F)c(F)c2F)sc(C(N)=O)c1C`, for which the percent growth came to 83.2 ± 22%.

Compound `Cn1ccnc1CNCCS(=O)(=O)c1cccc(Nc2ccc(-c3cccc(F)c3)cn2)c1` returned a percent growth of 35 ± 38%.

In turn, `CN1CCN(CCCOc2ncc(Nc3ncc(-c4ccc(C(F)(F)F)c(F)c4)nc3C(N)=O)cn2)CC1` had a percent growth of 97.2 ± 9.4%.

Regarding `O=C(C1CCN(c2cc(-n3cccc3)ncn2)CC1)N1CCc2ccccc2C1`, the percent growth was found to be 59.5 ± 45%.

The compound `COc1ccccc1CNC(=O)c1cc(C2CC2)nc2c1cnn2C(C)C` came in with a percent growth of 83.8 ± 45%.

`N#Cc1ccc(-c2ccc(OCC(N)=O)cc2)cc1` displayed a percent growth of 94.4 ± 35%.

Compound `NCCN(C(=O)c1ccc(Cl)cc1Cl)c1ccc(OCc2ccc(Cl)cc2)cc1` showed a percent growth of 25 ± 43%.

`Cn1ncc2c(N3CCOCC3)nc(NCCc3c[nH]c4ccccc34)nc21`: the percent growth was determined as 78.8 ± 17%.

`CCCCc1ccc(NC(=O)Nc2ccc(O[C@H]3CCCC[C@@H]3N(C)c3ccccc3)c(F)c2)cc1` gave a percent growth of 67.2 ± 2.9%.

In turn, `Nc1ccc(C(=O)Nc2ccc(-c3nc4ccccc4o3)cc2)cc1` showed a percent growth of 92.6 ± 17%.

The compound `CCN(CC)S(=O)(=O)c1ccc(Cl)c(C(=O)Nc2ccc3nc(C)sc3c2)c1` showed a percent growth of 138 ± 70%.

The compound `O=C(Nc1nnc(-c2ccc(Cl)cc2)o1)c1cccc(C(F)(F)F)c1` displayed a percent growth of 2.91 ± 3.9%.

As for `CC(C)(C)OC(=O)N1CCC(Cn2nc(-c3cnc4ccccc4c3)c3c(N)ncnc32)CC1`, the percent growth stood at 74.1 ± 6.8%.

Compound `O=C(NC1CC1)c1ccc(N2CCC(Cc3ccccc3)CC2)nc1` registered a percent growth of 108 ± 16%.

`Clc1cccc(CO[C@H]2CCc3ccccc3[C@@H]2n2ccnn2)c1` displayed a percent growth of 95.9 ± 18%.

`CC(=O)NC[C@@H]1CN(c2ccc(N3CCOCC3)c(F)c2)C(=O)O1` yielded a percent growth of 3.05 ± 1.6%.

The compound `Cc1cc2nc(NC(=O)C(C)(C)C)nc(Cl)c2n1Cc1ccc(Cl)cc1` returned a percent growth of 109 ± 58%.

As for `COC(=O)c1cccc2oc(-c3cccc(OC)c3NC(=O)c3cc(-c4ccccc4)on3)nc12`, the percent growth worked out at 66 ± 18%.

As for `Cc1cc(Cl)ccc1NC(=O)CCc1ccc(S(=O)(=O)NCC(C)C)cc1`, the percent growth was 95.4 ± 17%.

`C[C@]1(O)C[C@@H](c2nc(-c3ccc4ccc(-c5ccccc5)nc4c3)c3c(N)nccn32)C1` showed a percent growth of 97 ± 18%.

`COc1cc2ncnc(NC3CCN(Cc4ccccc4)CC3)c2cc1OC` registered a percent growth of 122 ± 11%.

Compound `CC(Oc1cccc(Cl)c1)C(=O)Nc1ccc2oc(-c3ccncc3)nc2c1` (stereo not drawn) displayed a percent growth of 77.5 ± 2.9%.

Turning to `CCc1nc2ccccc2n1CC(O)COc1cc(C)ccc1Cl` (stereo not drawn), the percent growth stood at 103 ± 41%.

Consider `CS(=O)(=O)N1CCC(Cn2nc(Cc3cccc4ccccc34)c3c(N)ncnc32)CC1`, for which the percent growth turned out to be 65.7 ± 20%.

Consider `Nc1nccc2ccc(Oc3ccncc3)cc12`, for which the percent growth was 84.2 ± 8.7%.

`CCC(=O)Nc1ccccc1C(=O)Nc1ccccn1` yielded a percent growth of 103 ± 41%.

In turn, `COc1ccc(-c2cnc3cnc(-c4cccc(OC(C)C)c4)cn23)cc1` yielded a percent growth of 25.7 ± 45%.

`CCOc1ccc2cc(-c3nn(C(C)(C)C)c(N)c3C(N)=O)cnc2c1` came in with a percent growth of 83.1 ± 23%.

For `Cc1ccc(S(=O)(=O)n2cc(-c3ccnc(N)c3)c3cc(Br)cnc32)cc1`, the percent growth was determined as 61.5 ± 15%.

Compound `CC[C@H](CO)NCCN[C@H](CC)CO` yielded a percent growth of 77 ± 21%.

`Cc1ccc(NC(=O)c2nc[nH]c2C(=O)Nc2nc3ccccc3[nH]2)c(C)c1` returned a percent growth of 1.93 ± 0.44%.

As to `FC(F)(F)c1cccc(-c2nc3c(NCc4ccncc4)nccc3[nH]2)c1`, the percent growth is 72.5 ± 22%.

The compound `c1ccc(Oc2ccc(-c3cc(N4CCNCC4)[nH]n3)cc2)cc1` came in with a percent growth of 67.6 ± 28%.

The compound `Cc1ccc2oc(-c3cc(NC(=O)Cc4ccccc4)ccc3Cl)nc2c1` came in with a percent growth of 78.5 ± 4%.

As for `COC(=O)C1=C(C)NC(C)=C(C(=O)OC(C)C)C1c1cccc2nonc12` (stereo not drawn), the percent growth was determined as 73.6 ± 34%.

`CC(C)(CN)c1nc(-c2ccc(Cl)c(O)c2)c(-c2ccnc(N)n2)[nH]1` gave a percent growth of 79.2 ± 20%.

Compound `CN(C)c1cc(NC(=O)Nc2ccccc2)c2ccccc2n1` gave a percent growth of 87 ± 34%.

For the compound `O=C(N[C@H](Cc1ccccc1)C(=O)Nc1ccccc1N1CCOCC1)c1cccs1`, the percent growth worked out at 85.8 ± 16%.
